In PMC5540273 (PLoS ONE, 2017):

What follows are compounds tested on EIF2AK1. Conditions: concentration: 1 μM, replicates: in singlicate; n = 1.
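Also: KINOMEscan kinase panel screen.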

SMILES	%Inh [%]
CC(=O)N1CCN(c2ccc(Nc3nccc(-c4sc(C(C)C)nc4-c4cccc(NS(=O)(=O)c5cccc(Cl)c5)c4)n3)cn2)CC1 [GSK1660437]	19
CN(C)S(=O)(=O)c1cc(-c2ccc3nccc(-c4cccc(S(N)(=O)=O)c4)c3c2)cnc1N [GSK1669921]	8
O=C(NC1CCN(c2ccnc(Nc3ccc(F)cc3)n2)C1)c1cc2ccccc2s1 (stereo not shown) [GSK1379716]	0
Cn1cc(-c2ccc3c(c2)CCN3C(=O)Cc2cccc(Cl)c2)c2c(N)ncnc21 [GSK2606590]	89
FC(F)(F)c1ccc(/C=C/c2cncnc2Nc2ccc3[nH]c(Cc4ccccc4)nc3c2)cc1 [GW709199]	0
Cl.c1ccc(-c2ccc3c(Nc4ccc5[nH]ccc5c4)ccnc3c2)nc1 [GW440138]	0
c1ccc(-c2n[nH]cc2Nc2ccnc3ccccc23)nc1 [GW694077]	0
CC(C)c1nc(-c2cccc(NS(=O)(=O)c3c(F)cccc3F)c2F)c(-c2ccnc(Nc3ccc(N4CCOCC4)nc3)n2)s1 [GSK2008607]	66
COc1cc(Nc2nccc(N3CCC(NC(=O)c4cc5ccccc5s4)C3)n2)cc(OC)c1OC (stereo not shown) [GSK1379760]	0
COc1cc(Nc2ncc3c(C)nc(-c4cc5ccccc5[nH]4)n3n2)cc(OC)c1OC [GW869516]	0
Cn1cc(-c2[nH]c3cc(NC(=O)[C@H](N)C4CCCCC4)cc4c3c2C=NNC4=O)cn1	0
COC(=O)Nc1nc2ccc(Oc3ccc(NC(=O)Nc4cc(C(F)(F)F)ccc4F)cc3)cc2n1C.Cl [GW692089]	0
CCS(=O)(=O)c1ccc(OC)c(Nc2nccc(-c3c(-c4cccc(NC(=O)c5c(F)cccc5F)c4)nn4ncccc34)n2)c1 [GSK326180]	0
CCn1c(-c2nonc2N)nc2c(C#CC(C)(C)O)nc(OC[C@H](N)c3ccccc3)cc21 [GSK943949]	0
CC(=O)Nc1nc2cnc(Nc3cc(NC(=O)c4cccc(C5(C#N)CC5)c4Cl)ccc3C)nc2s1	0
COc1ccc(CNC(=O)NC2CCN(c3ccnc(Nc4ccc(F)cc4)n3)CC2)cc1 [GSK1379788]	0
O=C(O)C(F)(F)F.O=C(O)C(F)(F)F.O=c1[nH]ccc2nc(N[C@@H]3CCCNC3)nc(Nc3ccc(S(=O)(=O)N4CCOCC4)cc3)c12 [GSK2177277]	21
Cc1occc1-c1ncc(OC[C@@H](N)Cc2c[nH]c3ccccc23)cc1-c1ccc2[nH]nc(C)c2c1.O=C(O)C(F)(F)F [GSK682037]	0
CSc1cccc2c(-c3ccncn3)c(-c3ccc(F)cc3)nn12 [GW514786]	0

SMILES	%Inh [%]
CN1CCN(Cc2cccc(-c3ccc4c(Nc5ccc(Oc6ccccc6)cc5)ccnc4c3)c2)CC1 [GW578342]	0
COc1cccc(NC(=O)NC2CCN(c3ccnc(Nc4cc(OC)c(OC)c(OC)c4)n3)C2)c1 (stereo not shown) [GSK1379763]	0
CN1CCN(CCCNc2nccc(-c3c(-c4ccc(F)cc4)nn4cc(C(F)(F)F)ccc34)n2)CC1 [GW621581]	0
COc1cc(Nc2nccc(N3CCC(NC(=O)Nc4cccc(C(C)=O)c4)C3)n2)cc(OC)c1OC (stereo not shown) [GSK1379753]	0
Cn1cc(-c2ccc3c(c2)CCN3C(=O)Cc2cccc(F)c2)c2c(N)ncnc21 [GSK2603358]	87
Clc1ccc(-c2nn3ncccc3c2-c2ccnc(Nc3ccc4c(c3)OCCO4)n2)cc1 [GW829116]	0
Cl.Cl.NCC(NC(=O)c1cc(-c2ccccc2)c(-c2ccnc3[nH]ccc23)s1)c1ccccc1 (stereo not shown) [GSK1321561]	0
c1ccc(Oc2ccc(Nc3ccnc4cc(-c5ccc(CNCCN6CCOCC6)o5)ccc34)cc2)nc1 [GW567145]	0
CC(C)(C)c1ccc2nccc(Nc3cccc(O)c3)c2c1 [GW856795]	0
COc1ccc(-c2coc3ccc(-c4nnc(SCc5ccc(OC)c(C(F)(F)F)c5)o4)cc23)cc1	5
COc1cccc(C2=C(Nc3ccc(Cl)c(C(=O)O)c3)C(=O)NC2=O)c1 [SB-390769]	99.6
O=C(Nc1n[nH]c2nc(-c3ccc(O)cc3)ccc12)C1CC1 [SB-710363]	0
CNC(=O)c1ccccc1Nc1nc(Nc2ccc(N3CCOCC3)cc2)ncc1Cl.Cl [GSK1576028]	0
COc1ccc(Nc2nccc(NCCNC(=O)c3cc4ccccc4s3)n2)cc1 [GSK1379896]	0
COc1cc(Nc2nccc(-c3c(-c4cccc(NC(=O)c5c(F)cccc5F)c4)nn4ccccc34)n2)cc(OC)c1OC [GSK323521]	39
Cc1ccc(C(=O)N2CC[C@@H](O)C2)cc1-n1c(C)cc(OCc2ccc(F)cc2F)c(Br)c1=O	0
Cc1ccc(S(=O)(=O)Nc2ccc(Nc3nccc(Nc4cccc5[nH]ncc45)n3)cc2)cc1 [GSK581271]	0
COc1cc2c(cc1OCCN1CCNCC1)ncc1c3ccc(C#N)cc3[nH]c21	0
